# Results filed as inconclusive are left out. Active and inactive are the calls of the source. The calls were made as follows, unless noted: active = hit-call score of the fitted dose curve at least 0.9, where 1 is the maximum; inactive = score below 0.9.
# Legend:
# [1] = ATG_M_06_TRANS: Attagene TRANS-FACTORIAL HepG2 Assay for M06 Transcription Factor (Internal Marker) (AID 2282983; active = hit-call score of the fitted dose curve at least 0.9, where 1 is the maximum;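 also: reporter transcript level by RT-PCR then capillary electrophoresis fluorescence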); conditions: HepG2 Attagene TRANS M06 internal marker reporter
# Procedure, shortened: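 Read-out: fluorescent reporter cDNA fragments resolved by capillary electrophoresis after RT-PCR and HpaI cut. Source cells were HepG2 carrying transfected multi-reporter GAL4 constructs, dosed 24 h. Increase over DMSO control analysed.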
# [2] = ATG_M_32_TRANS: Attagene TRANS-FACTORIAL HepG2 Assay for M32 Transcription Factor (Internal Marker) (AID 2282984; active = hit-call score of the fitted dose curve at least 0.9, where 1 is the maximum;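 also: transcript level of a background control reporter unit measured by RT-PCR and capillary electrophoresis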); conditions: HepG2 Attagene TRANS M32 internal marker reporter
# Procedure, shortened: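 Internal background reporter in transfected HepG2: after 24 h chemical exposure, RNA reverse-transcribed, reporter cDNA amplified, fluorescently labelled and HpaI-cut, then sized by capillary electrophoresis. Gain of signal fitted against DMSO control.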
# [3] = biological target: Nuclear receptor subfamily 4 group A member 2 (Homo sapiens) (UniProt P43354); experiment: ATG_NURR1_TRANS: Attagene TRANS-FACTORIAL HepG2 Assay for human Nuclear Receptor Related Protein 1 (NURR1) (AID 2282985; active = hit-call score of the fitted dose curve at least 0.9, where 1 is the maximum); conditions: HepG2 Attagene TRANS reporter, mRNA readout
# Procedure, shortened: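 Reporter transcript induction, measured by RT-PCR with fluorescent labelling, HpaI digestion and capillary electrophoresis, after 24 hr dosing of human HepG2 cells transiently expressing an exogenous NR-Gal4 fusion with GAL4-UAS-driven reporters; DMSO as baseline.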
# [4] = biological target: Transcriptional activator Myb (Homo sapiens) (UniProt P10242); experiment: ATG_Myb_CIS: Attagene CIS-FACTORIAL HepG2 Assay for human Myeloblastosis (Myb) Proto-Oncogene Transcription Factor (AID 2282986); conditions: HepG2 Attagene CIS-FACTORIAL Myb reporter transcription; actives raise or lower the signal
# Procedure, shortened: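 Using HepG2 liver cells bearing transiently transfected cis-promoter reporter constructs, the assay measures induction or loss of reporter mRNA after 24 hours of dosing. Detection used fluorescently labeled RT-PCR products separated by capillary electrophoresis.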
# [5] = ATG_NFI_CIS: Attagene CIS-FACTORIAL HepG2 Assay for human Nuclear Factor I (NFI) (AID 2282989); conditions: HepG2 cis-regulatory reporter, NFI response element transcription; actives raise or lower the signal
# Procedure, shortened: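 Cells: human liver HepG2, transiently transfected with promoter-regulated reporter transcription units. Exposure 24 h. Detection: fluorescent RT-PCR products separated by capillary electrophoresis, normalised to DMSO negative control.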
# [6] = biological target: Myc proto-oncogene protein (Homo sapiens) (UniProt P01106); experiment: ATG_Myc_CIS: Attagene CIS-FACTORIAL HepG2 Assay for human Myelocytomatosis (Myc) Proto-Oncogene Transcription Factor (AID 2282990); conditions: HepG2, Attagene cis-reporter transcription factor activity; actives raise or lower the signal
# Procedure, shortened: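 After 24 h chemical treatment of HepG2 cells carrying multiplexed cis-regulated reporter constructs, reporter transcripts quantified by RT-PCR and capillary electrophoresis of fluorescent fragments. Gain or loss fitted against DMSO baseline.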
# [7] = ATG_NF_kB_CIS: Attagene CIS-FACTORIAL HepG2 Assay for human Nuclear Factor Kappa B (NF-kB) (AID 2282991); conditions: HepG2 Attagene cis-factorial NF-kB reporter mRNA; actives raise or lower the signal
# Procedure, shortened: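 DMSO served as negative control and baseline for bidirectional curve fitting. Transiently transfected HepG2 cells were dosed for 24 h, then reporter transcripts were measured by RT-PCR with capillary electrophoresis detection.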
# [8] = ATG_NRF2_ARE_CIS: Attagene CIS-FACTORIAL HepG2 Assay for human Nuclear Factor Erythroid 2 Related Factor 2 (NFR2) response to Antioxidant Response Elements (ARE) (AID 2282992); conditions: HepG2 Attagene ARE/NRF2 reporter, transcription factor activity; actives raise or lower the signal;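 as to AC50: reporter mRNA level measured by RT-PCR and capillary electrophoresis fluorescence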
# Procedure, shortened: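 Endogenous transcription factor activity in human liver HepG2 cells is tracked via a cis-element-driven reporter within a multiplexed set. mRNA induction is read by RT-PCR and capillary electrophoresis after 24 h, with DMSO as baseline.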
# [9] = ATG_Oct_MLP_CIS: Attagene CIS-FACTORIAL HepG2 Assay for human Octamer-Binding Transcription Factor (Oct) (AID 2282993); conditions: HepG2 Attagene cis-factorial Oct reporter, mRNA; actives raise or lower the signal
# Procedure, shortened: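 HepG2, transient MRTU transfection, cis promoter elements; 24 h dosing; RT-PCR/CE fluorescence read-out of reporter mRNA; fit both directions vs DMSO.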
# [10] = BSK_3C_TissueFactor: BioMAP Diversity Plus: 3C Assay for Tissue Factor Biomarker Activity (AID 2282997); conditions: BioMAP 3C HUVEC, tissue factor biomarker readout; actives raise or lower the signal
# Procedure, shortened: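 HUVEC, 3C system, 24 h post-dose; Tissue Factor by ELISA; bidirectional fit vs DMSO baseline.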
# [11] = BSK_3C_uPAR: BioMAP Diversity Plus: 3C Assay for Urokinase-type plasminogen activator receptor (uPAR) Biomarker Activity (AID 2282998); conditions: BioMAP 3C HUVEC, uPAR biomarker ELISA; actives raise or lower the signal
# Procedure, shortened: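 A multiplexed primary-cell system built on human umbilical vein endothelium was used, with chemical present for 24 h before reading. Cell-surface uPAR was detected by ELISA; signal change in either direction counted against DMSO.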
# [12] = BSK_4H_Eotaxin3: BioMAP Diversity Plus: 4H Assay for Eotaxin 3 Biomarker Activity (AID 2283000); conditions: primary human endothelial cells (HUVEC); actives raise or lower the signal;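 as to outcome: CCL26 protein level quantified by ELISA in parallel with SRB cytotoxicity check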
# Procedure, shortened: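 Readout is Eotaxin-3 (CCL26) level by ELISA in primary human umbilical vein endothelial cells harvested 24 h after chemical exposure; activity fitted in both directions against DMSO control.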
# [13] = read-out: Intercellular Adhesion Molecule 1 (ICAM1), ICAM1 (gene 3383); experiment: BSK_3C_ICAM1: BioMAP Diversity Plus: 3C Assay for Intercellular Adhesion Molecule 1 (ICAM1) Biomarker Activity (AID 2283003); conditions: primary human endothelial cells (HUVEC); actives raise or lower the signal
# Procedure, shortened: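 ELISA readout of ICAM1 in human umbilical vein endothelial cells in the 3C system, taken 24 h post-dose. Gain or loss of signal versus DMSO was fitted in both directions, with SRB total-protein staining run in parallel.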
# [14] = biological target: Hepatocyte nuclear factor 4-alpha (Homo sapiens) (UniProt P41235); experiment: ATG_HNF4a_TRANS: Attagene TRANS-FACTORIAL HepG2 Assay for human Hepatocyte Nuclear Factor 4 alpha (HNF4a) (AID 2282982; active = hit-call score of the fitted dose curve at least 0.9, where 1 is the maximum); conditions: HepG2 HNF4a transactivation reporter, mRNA readout
# Procedure, shortened: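 Activity of an exogenous HNF4a–Gal4 fusion scored as induced GAL4-UAS reporter transcripts after 24 h chemical exposure of transfected human HepG2 cells. Read-out via RT-PCR with 6-FAM labelling and capillary electrophoresis; rise over DMSO baseline.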
# [15] = biological target: Nuclear respiratory factor 1 (Homo sapiens) (UniProt Q16656); experiment: ATG_NRF1_CIS: Attagene CIS-FACTORIAL HepG2 Assay for human Nuclear Respiratory Factor 1 (NRF1) Orphan Gene (AID 2282987); conditions: HepG2 NRF1 cis-element reporter, Attagene multiplex; actives raise or lower the signal
# Procedure, shortened: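 Reporter mRNA induction or loss in HepG2 cells after 24 h dosing; cis-regulated reporter constructs report endogenous transcription-factor activity. Quantified by RT-PCR/capillary electrophoresis fluorescence, DMSO-referenced.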
# [16] = biological target: human Peroxisome Proliferator-activated Receptor alpha (PPARa), PPARA (gene 5465) (UniProt Q07869); experiment: ATG_PPARa_TRANS: Attagene TRANS-FACTORIAL HepG2 Assay for human Peroxisome Proliferator-activated Receptor alpha (PPARa) (AID 2283001; active = hit-call score of the fitted dose curve at least 0.9, where 1 is the maximum)
# Procedure, shortened: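 Reporter transcripts quantified by RT-PCR plus capillary electrophoresis after 24 h treatment, fitted upward relative to DMSO. Cells: human HepG2 transiently carrying multiple GAL4-UAS reporter units driven by NR-Gal4 chimeras.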
# [17] = biological target: human Peroxisome Proliferator-activated Receptor delta (PPARd), PPARD (gene 5467) (UniProt Q03181); experiment: ATG_PPARd_TRANS: Attagene TRANS-FACTORIAL HepG2 Assay for human Peroxisome Proliferator-activated Receptor delta (PPARd) (AID 2283002; active = hit-call score of the fitted dose curve at least 0.9, where 1 is the maximum)
# Procedure, shortened: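 Read-out is induced reporter mRNA, quantified by RT-PCR with fluorescent labelling and capillary electrophoresis after 24 h dosing. Cells are HepG2 transiently carrying multiple GAL4-UAS reporter units driven by exogenous NR-GAL4 chimeras; DMSO serves as baseline.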
# [18] = biological target: Cellular tumor antigen p53 (Homo sapiens) (UniProt P04637); experiment: ATG_p53_CIS: Attagene CIS-FACTORIAL HepG2 Assay for human p53 Transcription Factor (AID 2282994); conditions: HepG2 p53 cis-element reporter, Attagene mRNA; actives raise or lower the signal
# Procedure, shortened: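 Steps: transfect HepG2 with multiplexed cis reporter constructs; dose chemicals 24 h; extract RNA, reverse-transcribe, PCR-amplify reporter sequences; FAM-label, HpaI-digest, resolve fragments by CE. Activity fitted both directions relative to DMSO.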
# [19] = BSK_3C_VCAM1: BioMAP Diversity Plus: 3C Assay for Vascular cell adhesion molecule 1 (VCAM1) Biomarker Activity (AID 2282999); conditions: BioMAP 3C HUVEC, VCAM1 ELISA, cytokine-stimulated; actives raise or lower the signal
# Procedure, shortened: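 Activity fitted in both directions relative to DMSO, with ELISA measurement of the surface marker on primary HUVEC (3C) at 24 h post-treatment; parallel SRB staining (0.1% SRB, TCA-fixed, 560 nm) flagged overt cytotoxicity.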
# [20] = biological target: human Retinoic Acid Receptor beta (RARb), RARB (gene 5915) (UniProt P10826); experiment: ATG_RARb_TRANS: Attagene TRANS-FACTORIAL HepG2 Assay for human Retinoic Acid Receptor beta (AID 2283004; active = hit-call score of the fitted dose curve at least 0.9, where 1 is the maximum)
# Procedure, shortened: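 Readout is reporter mRNA induction: RNA reverse-transcribed, PCR-amplified, FAM-labelled, HpaI-cut and resolved by capillary electrophoresis. Transiently transfected HepG2 cells carrying exogenous NR–Gal4 chimeras were dosed for 24 h; activity fitted upward relative to DMSO.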
# Chain of human Peroxisome Proliferator-activated Receptor alpha (PPARa), PPARA (gene 5465) (Q07869 whole entry, looked up, the tested form may be a part): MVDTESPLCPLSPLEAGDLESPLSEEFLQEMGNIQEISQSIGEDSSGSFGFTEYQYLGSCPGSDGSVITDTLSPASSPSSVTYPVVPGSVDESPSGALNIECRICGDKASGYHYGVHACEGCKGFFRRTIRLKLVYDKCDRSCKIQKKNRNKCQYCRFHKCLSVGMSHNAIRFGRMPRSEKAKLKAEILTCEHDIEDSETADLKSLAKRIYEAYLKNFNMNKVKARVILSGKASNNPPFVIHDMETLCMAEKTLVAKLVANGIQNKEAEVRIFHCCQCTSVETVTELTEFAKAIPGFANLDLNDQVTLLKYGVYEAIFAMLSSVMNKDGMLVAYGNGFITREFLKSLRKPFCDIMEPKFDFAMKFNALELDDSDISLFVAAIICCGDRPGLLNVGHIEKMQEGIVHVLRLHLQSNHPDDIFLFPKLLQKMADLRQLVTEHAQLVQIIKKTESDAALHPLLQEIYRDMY
# Chain of Nuclear respiratory factor 1 (Homo sapiens) (Q16656 whole entry, looked up): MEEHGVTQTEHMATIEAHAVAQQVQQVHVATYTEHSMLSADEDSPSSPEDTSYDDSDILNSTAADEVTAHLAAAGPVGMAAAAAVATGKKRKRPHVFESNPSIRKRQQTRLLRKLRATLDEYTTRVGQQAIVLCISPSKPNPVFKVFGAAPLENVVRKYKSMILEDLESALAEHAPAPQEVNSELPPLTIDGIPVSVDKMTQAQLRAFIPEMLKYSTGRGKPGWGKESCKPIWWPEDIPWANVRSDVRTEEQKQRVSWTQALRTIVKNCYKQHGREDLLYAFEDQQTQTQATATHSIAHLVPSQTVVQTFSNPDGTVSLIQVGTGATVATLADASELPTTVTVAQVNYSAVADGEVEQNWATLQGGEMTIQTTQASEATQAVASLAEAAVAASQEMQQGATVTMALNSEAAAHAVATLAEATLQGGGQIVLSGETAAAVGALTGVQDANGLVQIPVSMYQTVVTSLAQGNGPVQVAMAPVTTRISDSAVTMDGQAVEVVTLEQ
# Chain of Myc proto-oncogene protein (Homo sapiens) (P01106 whole entry, looked up, the tested form may be a part): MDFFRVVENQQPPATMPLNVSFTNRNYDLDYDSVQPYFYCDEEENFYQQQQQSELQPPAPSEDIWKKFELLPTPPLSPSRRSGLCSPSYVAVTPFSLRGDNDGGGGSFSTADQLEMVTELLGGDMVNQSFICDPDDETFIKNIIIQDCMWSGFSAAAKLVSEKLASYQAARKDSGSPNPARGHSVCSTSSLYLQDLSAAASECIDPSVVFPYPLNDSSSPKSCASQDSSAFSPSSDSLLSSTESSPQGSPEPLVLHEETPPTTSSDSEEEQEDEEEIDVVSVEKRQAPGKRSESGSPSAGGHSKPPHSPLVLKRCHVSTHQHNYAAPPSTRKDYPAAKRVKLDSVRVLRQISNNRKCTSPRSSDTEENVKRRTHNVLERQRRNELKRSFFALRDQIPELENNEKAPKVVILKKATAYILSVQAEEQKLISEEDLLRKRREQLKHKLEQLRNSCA
# Chain of human Peroxisome Proliferator-activated Receptor delta (PPARd), PPARD (gene 5467) (Q03181 whole entry, looked up, the tested form may be a part): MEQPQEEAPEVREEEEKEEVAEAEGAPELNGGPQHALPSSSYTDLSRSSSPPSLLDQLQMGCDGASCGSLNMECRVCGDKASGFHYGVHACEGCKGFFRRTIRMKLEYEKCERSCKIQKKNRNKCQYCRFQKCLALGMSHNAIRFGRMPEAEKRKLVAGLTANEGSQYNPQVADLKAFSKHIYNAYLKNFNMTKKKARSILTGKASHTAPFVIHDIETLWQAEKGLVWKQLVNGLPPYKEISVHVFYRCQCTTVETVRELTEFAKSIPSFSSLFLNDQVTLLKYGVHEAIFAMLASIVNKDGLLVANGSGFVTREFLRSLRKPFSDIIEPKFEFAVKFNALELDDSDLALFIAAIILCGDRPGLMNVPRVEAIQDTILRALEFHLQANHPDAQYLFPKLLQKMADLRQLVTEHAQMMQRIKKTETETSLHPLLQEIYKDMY
# Chain of Nuclear receptor subfamily 4 group A member 2 (Homo sapiens) (P43354 whole entry, looked up, the tested form may be a part): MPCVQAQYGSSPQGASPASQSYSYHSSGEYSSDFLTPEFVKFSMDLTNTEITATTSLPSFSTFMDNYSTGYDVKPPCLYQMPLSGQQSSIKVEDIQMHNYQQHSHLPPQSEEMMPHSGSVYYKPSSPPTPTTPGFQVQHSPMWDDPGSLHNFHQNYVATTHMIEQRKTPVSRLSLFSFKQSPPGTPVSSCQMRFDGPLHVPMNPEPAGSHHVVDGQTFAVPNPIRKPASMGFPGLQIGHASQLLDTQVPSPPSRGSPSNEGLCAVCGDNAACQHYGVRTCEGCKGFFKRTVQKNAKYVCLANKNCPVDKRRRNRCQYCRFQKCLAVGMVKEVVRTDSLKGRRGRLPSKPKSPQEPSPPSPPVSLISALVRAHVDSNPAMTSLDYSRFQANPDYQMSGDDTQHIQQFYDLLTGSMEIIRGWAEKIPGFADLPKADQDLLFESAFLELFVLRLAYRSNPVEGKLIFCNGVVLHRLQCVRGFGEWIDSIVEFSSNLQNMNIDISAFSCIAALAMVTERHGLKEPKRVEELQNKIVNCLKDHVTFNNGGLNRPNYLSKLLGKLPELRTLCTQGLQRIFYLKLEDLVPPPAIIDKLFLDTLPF
# Chain of Cellular tumor antigen p53 (Homo sapiens) (P04637 whole entry, looked up, the tested form may be a part): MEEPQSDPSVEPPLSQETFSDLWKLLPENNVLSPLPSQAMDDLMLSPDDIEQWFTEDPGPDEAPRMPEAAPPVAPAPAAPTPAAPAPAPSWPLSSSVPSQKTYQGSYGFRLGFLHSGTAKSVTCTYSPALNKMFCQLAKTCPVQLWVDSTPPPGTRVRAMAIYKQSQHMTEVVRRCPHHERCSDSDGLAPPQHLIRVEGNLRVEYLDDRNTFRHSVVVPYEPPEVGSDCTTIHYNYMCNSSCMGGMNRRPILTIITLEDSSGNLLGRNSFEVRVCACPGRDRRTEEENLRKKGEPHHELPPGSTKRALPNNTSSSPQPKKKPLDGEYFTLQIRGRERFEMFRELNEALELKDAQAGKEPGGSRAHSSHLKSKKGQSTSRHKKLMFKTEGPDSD
# Chain of Transcriptional activator Myb (Homo sapiens) (P10242 whole entry, looked up): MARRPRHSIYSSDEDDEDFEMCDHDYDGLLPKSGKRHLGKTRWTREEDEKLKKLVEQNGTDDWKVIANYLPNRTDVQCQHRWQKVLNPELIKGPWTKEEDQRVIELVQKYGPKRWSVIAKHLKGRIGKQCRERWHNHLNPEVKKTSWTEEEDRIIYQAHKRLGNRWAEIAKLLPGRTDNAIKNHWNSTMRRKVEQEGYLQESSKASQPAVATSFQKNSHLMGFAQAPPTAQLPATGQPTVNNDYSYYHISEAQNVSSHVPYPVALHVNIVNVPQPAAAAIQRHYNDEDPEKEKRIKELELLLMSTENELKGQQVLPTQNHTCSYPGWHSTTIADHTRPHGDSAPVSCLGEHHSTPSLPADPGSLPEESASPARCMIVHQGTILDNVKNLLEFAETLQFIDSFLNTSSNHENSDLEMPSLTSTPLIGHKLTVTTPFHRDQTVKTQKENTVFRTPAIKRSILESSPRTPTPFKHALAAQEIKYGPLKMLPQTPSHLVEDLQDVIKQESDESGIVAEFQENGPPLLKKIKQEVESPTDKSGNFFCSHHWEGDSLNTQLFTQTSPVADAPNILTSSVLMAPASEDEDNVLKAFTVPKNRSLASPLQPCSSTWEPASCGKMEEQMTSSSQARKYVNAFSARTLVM
# Chain of Hepatocyte nuclear factor 4-alpha (Homo sapiens) (P41235 whole entry, looked up, the tested form may be a part): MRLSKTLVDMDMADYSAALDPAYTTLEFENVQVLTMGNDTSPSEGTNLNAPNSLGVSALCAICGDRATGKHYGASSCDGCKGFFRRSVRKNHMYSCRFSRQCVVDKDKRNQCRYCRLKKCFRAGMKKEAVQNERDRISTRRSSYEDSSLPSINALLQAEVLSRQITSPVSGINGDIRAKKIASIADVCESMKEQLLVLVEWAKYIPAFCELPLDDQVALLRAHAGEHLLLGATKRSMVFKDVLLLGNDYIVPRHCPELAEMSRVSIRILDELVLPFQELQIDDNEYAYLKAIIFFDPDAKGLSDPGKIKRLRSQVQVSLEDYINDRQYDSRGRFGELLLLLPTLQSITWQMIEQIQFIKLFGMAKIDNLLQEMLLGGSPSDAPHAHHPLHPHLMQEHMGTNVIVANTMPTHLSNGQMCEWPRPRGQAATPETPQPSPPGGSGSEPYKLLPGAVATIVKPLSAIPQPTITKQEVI
# Chain of human Retinoic Acid Receptor beta (RARb), RARB (gene 5915) (P10826 whole entry, looked up, the tested form may be a part): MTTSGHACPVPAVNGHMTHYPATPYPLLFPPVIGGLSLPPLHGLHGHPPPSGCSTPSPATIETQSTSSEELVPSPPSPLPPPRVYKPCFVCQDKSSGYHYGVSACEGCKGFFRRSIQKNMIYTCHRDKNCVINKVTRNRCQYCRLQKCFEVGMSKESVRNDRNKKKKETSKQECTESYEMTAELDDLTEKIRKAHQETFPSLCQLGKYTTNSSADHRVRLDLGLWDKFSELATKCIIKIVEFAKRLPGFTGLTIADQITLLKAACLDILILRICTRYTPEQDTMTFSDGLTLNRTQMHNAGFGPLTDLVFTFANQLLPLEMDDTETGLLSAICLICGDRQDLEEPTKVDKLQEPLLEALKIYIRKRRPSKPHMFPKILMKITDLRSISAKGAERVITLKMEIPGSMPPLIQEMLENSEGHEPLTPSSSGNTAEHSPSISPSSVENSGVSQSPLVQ
smiles,measurement,setting,value
CCOP(=O)(OCC)SCCSCC,outcome,[1],inactive
same,outcome,[2],inactive
same,outcome,[3],inactive
same,outcome,[4],inactive
same,outcome,[5],inactive
same,outcome,[6],inactive
same,outcome,[7],inactive
same,outcome,[8],inactive
same,outcome,[9],inactive
same,outcome,[10],inactive
same,outcome,[11],inactive
same,outcome,[12],inactive
same,outcome,[13],inactive
Brc1ccc(Br)cc1,outcome,[14],inactive
same,outcome,[4],inactive
same,outcome,[15],inactive
same,outcome,[5],inactive
same,outcome,[6],inactive
same,outcome,[8],inactive
same,outcome,[9],inactive
same,outcome,[16],inactive
same,outcome,[17],inactive
Cc1ccc(OP(=O)(Oc2ccc(C)cc2C)Oc2ccc(C)cc2C)c(C)c1,outcome,[1],inactive
same,outcome,[2],inactive
same,outcome,[3],inactive
same,outcome,[4],inactive
same,outcome,[15],inactive
same,outcome,[5],inactive
same,AC50,[7],25.9 µM (active)
same,AC50,[8],12.3 µM (active)
same,outcome,[9],inactive
same,outcome,[18],inactive
same,outcome,[10],inactive
same,outcome,[11],inactive
same,outcome,[19],inactive
same,outcome,[12],inactive
same,outcome,[17],inactive
same,outcome,[13],inactive
CS(=O)(=O)c1ccc(C(=O)C2C(=O)CCCC2=O)c(Cl)c1COCC(F)(F)F,outcome,[1],inactive
same,outcome,[2],inactive
same,outcome,[4],inactive
same,outcome,[5],inactive
same,outcome,[6],inactive
same,outcome,[7],inactive
same,outcome,[8],inactive
same,outcome,[9],inactive
same,outcome,[18],inactive
same,outcome,[16],inactive
CCOC(=O)Cc1ccccc1,outcome,[1],inactive
same,outcome,[2],inactive
same,outcome,[3],inactive
same,outcome,[4],inactive
same,outcome,[5],inactive
same,outcome,[6],inactive
same,outcome,[8],inactive
same,outcome,[9],inactive
same,outcome,[16],inactive
N#Cc1ccc(Cl)cc1,outcome,[1],inactive
same,outcome,[2],inactive
same,outcome,[3],inactive
same,outcome,[4],inactive
same,outcome,[15],inactive
same,outcome,[5],inactive
same,outcome,[6],inactive
same,outcome,[7],inactive
same,outcome,[8],inactive
same,outcome,[9],inactive
same,outcome,[18],inactive
same,outcome,[16],inactive
same,outcome,[17],inactive
O=C1C=CC(=O)c2ccccc21,outcome,[1],inactive
same,outcome,[2],inactive
same,outcome,[3],inactive
same,outcome,[4],inactive
same,outcome,[15],inactive
same,outcome,[5],inactive
same,outcome,[6],inactive
same,outcome,[7],inactive
same,AC50,[8],2.23 µM (active)
same,outcome,[9],inactive
same,outcome,[18],inactive
same,AC50,[10],1.93 µM (active)
same,AC50,[11],1.7 µM (active)
same,AC50,[19],3.48 µM (active)
same,AC50,[12],2.17 µM (active)
same,outcome,[16],inactive
same,AC50,[13],5.9 µM (active)
Clc1cc(C(Cl)(Cl)Cl)cnc1Cl,outcome,[14],inactive
same,outcome,[4],inactive
same,outcome,[15],inactive
same,AC50,[5],44.8 µM (active)
same,AC50,[6],55.5 µM (active)
same,AC50,[7],8.56 µM (active)
same,outcome,[8],inactive
same,AC50,[9],15.6 µM (active)
same,AC50,[18],14.7 µM (active)
same,outcome,[16],inactive
same,outcome,[20],inactive
O=S(=O)(C(Cl)(Cl)Cl)C(Cl)(Cl)Cl,outcome,[1],inactive
same,outcome,[2],inactive
same,outcome,[3],inactive
same,outcome,[4],inactive
same,outcome,[15],inactive
same,AC50,[5],17.9 µM (active)
same,AC50,[6],11.1 µM (active)
same,AC50,[7],15.6 µM (active)
same,AC50,[8],2.87 µM (active)
same,AC50,[9],16.4 µM (active)
same,AC50,[18],15.1 µM (active)
same,AC50,[10],1.11 µM (active)
same,AC50,[11],1.24 µM (active)
same,AC50,[12],1.47 µM (active)
same,outcome,[16],inactive
same,outcome,[17],inactive
same,AC50,[13],2.9 µM (active)

# From PubChem BioAssay (EPA / NIEHS)
